Each structure is given as a SMILES string. In all, about 39,000 compounds went through this assay and about 1,500 (3.8%) were called active. The list comes from a sample in which actives are over-represented; it also holds similar structures and randomly drawn compounds.

For the experiment, the system named is HSkMC (human skeletal muscle cells). The experiment is described as follows: cytotoxicity call (relative viability < 0.9). To be noted: 10 µM.
For the compound `C[C@H](CO)N1C[C@H](C)[C@@H](CN(C)Cc2ccc(-c3ccccc3)cc2)Oc2ccc(NS(=O)(=O)c3ccc(Cl)cc3)cc2CC1=O`, the cytotoxicity call was “inactive”.
For the compound `C[C@@H]1CCCCO[C@H](CN(C)C(=O)Cc2ccccc2)[C@H](C)CN([C@@H](C)CO)C(=O)c2cc(NC(=O)Cc3ccccc3)ccc2O1`, the cytotoxicity call was “inactive”.
With `C[C@@H]1CCCCO[C@@H](CN(C)Cc2ccc(C(F)(F)F)cc2)[C@H](C)CN([C@H](C)CO)C(=O)c2cc(NC(=O)c3ccncc3)ccc2O1` the entry was “inactive”; with `Oc1ccc([C@@H]2C=CCC2)cc1`, “inactive”; with `C[C@H](CO)N1C[C@H](C)[C@H](CN(C)Cc2ccc(Oc3ccccc3)cc2)Oc2ccc(NC(=O)NC3CCCCC3)cc2C1=O`, “inactive”.
Consider `COc1ccc(S(=O)(=O)Nc2ccc3c(c2)CC(=O)N([C@@H](C)CO)C[C@@H](C)[C@H](CN(C)Cc2ccc(Cl)c(Cl)c2)O3)cc1`, for which the cytotoxicity call was “inactive”.
To `Cc1ccc(S(=O)(=O)N(C)C[C@@H]2Oc3c(NC(=O)Nc4ccc(C(F)(F)F)cc4)cccc3C(=O)N([C@H](C)CO)C[C@@H]2C)cc1` belongs “inactive”; to `C[C@H](CO)N1C[C@H](C)[C@@H](CN(C)C(=O)Nc2ccc(C(F)(F)F)cc2)Oc2ccc(NC(=O)Cc3ccccc3)cc2CC1=O`, “inactive”.
With `C[C@@H]1CN([C@H](C)CO)C(=O)c2cc(NS(=O)(=O)c3cccs3)ccc2O[C@@H](C)CCCCO[C@@H]1CN(C)C(=O)c1ccccc1`, the cytotoxicity call is “inactive”.
To `COC(=O)c1ccc(O)cc1` belongs “inactive”; to `C[C@@H]1CCCCO[C@H](CN(C)C(=O)c2ccccc2)[C@H](C)CN([C@@H](C)CO)C(=O)c2cc(NC(=O)Cc3ccccc3)ccc2O1`, “inactive”; to `CCOC(=O)[C@H]1C/C=C/C[C@H](C(=O)OCC)C(=O)O[C@H]2[C@@H](OC)O[C@H](CO)[C@@H](OC(=O)Nc3ccc4c(c3)OCO4)[C@@H]2OC1=O`, “active”.
As to `C[C@H]1CN([C@@H](C)CO)C(=O)c2cccc(NC(=O)c3ccncc3)c2O[C@H]1CN(C)C(=O)Nc1ccc2c(c1)OCO2`, the cytotoxicity call was “inactive”.
With `CCOc1ccn(-c2ccc(F)cc2)c(=O)c1C(=O)Nc1ccc(Oc2ccnc(N)c2Cl)c(F)c1` the entry was “inactive”; with `NC1CCN(C(=O)c2c[nH]c3ccccc23)CC1`, “inactive”.
With `CC(C)NC(=O)N(C)C[C@@H]1Oc2ccc(NS(=O)(=O)c3cn(C)cn3)cc2C(=O)N([C@@H](C)CO)C[C@@H]1C`, the cytotoxicity call is “inactive”.
To `C=CCOC(=O)[C@H]1[C@@H]2C(=O)O[C@@H](c3ccccc3)[C@@H](c3ccccc3)N2[C@@H](c2ccc(OCCOC(=O)[C@H]3C[C@H]4C(=O)N[C@@H](Cc5ccccc5)C(=O)N4[C@H]3c3cccc(OCCO)c3)cc2)[C@]12C(=O)Nc1ccccc12` belongs “inactive”; to `COc1ccc([Si](C)(C)[C@@H]2[C@@H](CCn3cc([C@H](O)c4ccccc4)nn3)O[C@]3(C(=O)N(Cc4cccc(N5CCOC5=O)c4)c4ccccc43)[C@H]2C)cc1`, “inactive”.
With `C[C@@H]1CN([C@H](C)CO)C(=O)c2cccc(NC(=O)Nc3ccc(F)cc3)c2O[C@H]1CN(C)C(=O)Nc1cccc2ccccc12` the entry was “inactive”; with `C[C@@H]1CN([C@H](C)CO)C(=O)c2cc(NC(=O)C3CCCCC3)ccc2O[C@@H](C)CCCCO[C@@H]1CN(C)C(=O)c1ccccc1`, “inactive”; with `C[C@H](CO)N1C[C@H](C)[C@H](CN(C)C(=O)C2CC2)Oc2ncc(-c3ccc(C(=O)N(C)C)cc3)cc2C1=O`, “inactive”.
To `N#Cc1c(Oc2ccc(F)c(NC(=O)Cc3cccc(C(F)(F)F)c3)c2)ccc2nc(NC(=O)C3CC3)sc12` belongs “active”.
